Data taken from PubChem BioAssay.
Several values for one entry are separate records, joined by “and”; a condition that tells them apart may be missing. Equal entries are not always repeated.

target: Calmodulin-1 (Homo sapiens) (UniProt P0DP23); assay: calcium-bound CALM1 binders on microarrays, profiling panel, artefact control for SMM control-protein annotation, biochemical, small-molecule microarray, Cy5-labelled CALM1, plus calcium (AID 1112); settings: Cy5-CALM1 binding fluorescence, higher = more signal;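 also: score merges spot fluorescence with signal to noise from triplicate slides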

SMILES	composite z-score
C[N+](C)(C)CCCCNC(=O)[C@H]1C[C@H]2C(=O)N[C@@H](CCCC[N+](C)(C)C)C(=O)N2[C@H]1c1ccc(O)cc1	-0.426 and -1.34
CO[C@@H]1COC(=O)[C@H](Cc2ccccc2)NC(=O)CC=C[C@@H](C)[C@H](OC)COC(=O)[C@@H](C)NC(=O)CC=C[C@H]1C	-1.89 and -1.85
CCOC(=O)c1ccc(NC(=O)O[C@H]2[C@H](OC(=O)Nc3ccccc3)[C@H](OC(=O)Nc3ccccc3)[C@@H](OC)O[C@@H]2CO)cc1	0.0672 and 0.407
CC(C)OC(=O)C=C1C[C@@H](c2ccccc2)O[C@@H](c2ccccc2)O1	-0.147 and -0.505
C=CCN(C(=O)C1N(CCOCCO)C(=O)C2C(C(=O)O)C3C=CC21O3)c1ccc(OC)cc1 (stereo not drawn)	0.538 and -0.237
CCCC[C@@H]1CN2[C@H](c3ccc(Br)cc3)[C@@H](C)CC[C@H]2C(=O)O1	-0.329 and -0.334
COC(=O)[C@@]1(Cc2ccc(OC)cc2)[C@H]2c3cc(C(=O)N(C)C)n(Cc4ccc(O)c(OC)c4)c3C[C@H]2CN1C(=O)c1ccccc1	0.88 and 0.206
CCOC(=O)NN=C1C[C@@H](O)[C@@H](O)[C@@H]2[C@@H]3C(=O)N(Cc4ccc5c(c4)OCO5)C(=O)[C@@H]3CC[C@@H]12	-0.727
C=CCN(CCCC)C(=O)C(c1cccs1)N(CCOCCO)C(=O)/C=C\C(=O)O (stereo not drawn)	0.988 and 0.502
C=CCN(CCCCC)C(=O)C(c1cccs1)N(C(=O)/C=C\C(=O)O)c1c(Cl)cccc1CO (stereo not drawn)	0.782 and -0.54
CC(CO)N1C(=O)[C@@H]2C3C(=O)OCCC=C[C@H]3OC23C=CCN(c2ccc4ccccc4c2)C(=O)[C@@H]13 (stereo partly drawn)	0.0293 and -1.1
C=C[C@@H](C)[C@@H](O)c1ccc(O)c2ccccc12	-0.36 and -0.903
C=CCN(C(=O)C1N(CCCCCCO)C(=O)C2C(C(=O)O)C3C=CC21O3)c1ccc(OC)cc1 (stereo not drawn)	0.734 and 0.0742
CC[C@@H]1C(Sc2ccccc2)C(C(=O)O)[C@H](c2ccc(C)cc2)N1S(=O)(=O)c1ccc(C)cc1 (stereo partly drawn)	0.345 and 0.527
CC(C)=NO[C@@H](C)c1cc(-c2c(C)cc(C)cc2C)no1	-0.264
C[N+](C)(C)CCCCCCNC(=O)[C@H]1C[C@H]2C(=O)N[C@@H](CCCC[N+](C)(C)C)C(=O)N2[C@H]1c1ccc(O)cc1	-0.452 and -1.03
C=CCN(C(=O)C(c1cccs1)N(C(=O)/C=C\C(=O)O)c1ccc(CCO)cc1)C(C)(C)C (stereo not drawn)	1.1 and 0.871

SMILES	composite z-score
C=C[C@@H](OC)[C@H](O)c1ccc(OC)c(O)c1	-0.799 and -0.187
C#CCCCON=C1C[C@@H](O)[C@@H](O)[C@@H]2[C@@H]3C(=O)N(C4CCCCC4)C(=O)[C@@H]3CC[C@H]12	0.244
CC(C)N1CC=CC23O[C@@H]4C=CCCOC(=O)C4[C@H]2C(=O)N(C(C)CO)[C@@H]3C1=O (stereo partly drawn)	0.269 and 0.224
CCOC(=O)[C@@H]1CC=C2CC1C(=O)N1CCC[C@@H]1[C@H]2O[Si](C)(C)C(C)(C)C (stereo partly drawn)	-0.312 and -1.91
C=CCN(CCCC)C(=O)C(c1cccs1)N(C(=O)/C=C\C(=O)O)c1ccc(CCO)cc1 (stereo not drawn)	0.423 and 0.395
COC(=O)[C@H](C)NC(=O)CCC1CC(OC(=O)NCCc2ccc(F)cc2)CC2(CCCC(COC(=O)NCCCN3CCCC3=O)O2)O1 (stereo partly drawn)	-0.387
C[C@@H]1CC[C@@H](C(=O)O)N[C@H]1c1ccc(-c2ccco2)cc1	-1.3
CCOC(=O)C[C@H]1[C@H](OC(=O)c2ccccc2-c2ccccc2)[C@@H](NC(=O)c2ccccc2)c2cc(OCCCO)ccc2N1C(=O)c1ccc2ccccc2n1	-0.148 and 0.227
COC(=O)C1=C(C)N(Cc2ccccc2)C2=C3C(=O)N(C)C(=O)[C@@H]3[C@@](O)(C(=O)OC)C(=O)N2[C@@H]1c1ccccc1	-0.668 and -0.691
CC(C)CON=C1C[C@@H](O)[C@@H](O)[C@@H]2[C@@H]3C(=O)N(c4cccc(Oc5ccccc5)c4)C(=O)[C@@H]3CC[C@H]12	-0.201
C=C[C@@H](OC)[C@H](O)c1ccc(OCCO)cc1	-0.778 and -0.247
CC(CO)N1C(=O)[C@@H]2C3C(=O)OCCC=C[C@H]3OC23C=CCN(c2ccc(Cl)cc2)C(=O)[C@@H]13 (stereo partly drawn)	1.09 and -0.66
C=CCN(CCCCC)C(=O)C1N(CCOCCO)C(=O)C2C(C(=O)O)C3C=CC21O3 (stereo not drawn)	1.01 and 1.07
C=CCN(C(=O)C1N(CCCCCCO)C(=O)C2C(C(=O)O)C3C=CC21O3)C(C)(C)C (stereo not drawn)	0.915 and 0.825
COC(=O)C1=C(C)N(Cc2ccccc2)C2=C(C(C)=O)C[C@@](O)(C(=O)OC)C(=O)N2[C@@H]1c1ccccc1	-1.13 and -0.338
C=CCN(C(=O)C(c1cccs1)N(CCOCCO)C(=O)/C=C\C(=O)O)C(C)(C)C (stereo not drawn)	-0.183 and 0.48
